Results filed as inconclusive are left out. Activity calls are given as the source filed them. The call rests on the fitted dose curve; in most records, active means well fitted curve in the direction sought with a large enough effect in the repeat runs; inconclusive means weak or mixed curves; inactive means no such curve, though single readings can be large; an effect the other way counts as inactive or inconclusive.
Experiments:
[1] = qHTS assay to test for compound auto fluorescence at 535 nm (green) in HEK293 cells (AID 720680)
[2] = qHTS assay to test for compound auto fluorescence at 460 nm (blue) in HEK293 cell free culture (AID 720681)
In short: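 Test compounds were pinned into cell-free culture medium (DMEM with 10% FBS) and fluorescence was read directly at Ex/Em 405/460 nm. Signals were expressed as fluorescence equivalents of triamterene, with DMSO vehicle as control.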

[3] = qHTS assay to test for compound auto fluorescence at 535 nm (green) in HEK293 cell free culture (AID 720682)
In short: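 DMEM + 10% FBS, cell-free; cpd or DMSO pinned in; Ex485/Em535 read; output as fluorescein-equivalent signal.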

[4] = qHTS assay to test for compound auto fluorescence at 590 nm (red) in HEK293 cell free culture (AID 720683)
In short: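 Tox21 10K library compounds were pinned into cell-free DMEM with 10% FBS and fluorescence was read at excitation 540 nm. Activity is expressed as Rose Bengal sodium equivalency.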

[5] = qHTS assay to test for compound auto fluorescence at 590 nm (red) in HepG2 cell free culture (AID 720684)
In short: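 Readout: intrinsic compound fluorescence at 590 nm emission after 540 nm excitation, scaled to Rose Bengal sodium. Matrix was cell-free MEM with 10% FBS; DMSO vehicle wells served as control.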

[6] = qHTS assay to test for compound auto fluorescence at 460 nm (blue) in HepG2 cell free culture (AID 720685)
In short: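 Cell-free plates of MEM plus 10% FBS received 23 nL compound or DMSO vehicle; blue-channel (405/460 nm) intensity scored against triamterene as reference fluorophore.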

[7] = qHTS assay to test for compound auto fluorescence at 535 nm (green) in HepG2 cell free culture (AID 720686)
[8] = qHTS assay to test for compound auto fluorescence at 460 nm (blue) in HepG2 cells (AID 720687)
In short: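 Cells (2,000/well in MEM with 10% FBS) attached overnight at 37 C, then were exposed to compound or DMSO for 1 hr at 37 C, 5% CO2. Fluorescence read at Ex/Em 405/460 nm, expressed as triamterene-equivalent signal.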

[9] = qHTS assay to identify small molecule antagonists of the glucocorticoid receptor (GR) signaling pathway - cell viability counter screen (AID 720693); further: nearly all actives have a fitted effect of over 55% in size
[10] = qHTS assay for identifying genotoxic compounds that show differential cytotoxicity against isogenic chicken DT40 cell lines with known DNA damage response pathways - wild type cell line (AID 743012); further: nearly all actives have a fitted effect of over 60% in size; further: potency means the concentration at half of the fitted maximal effect
In short: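 300 wt DT40 cells/well; cpd (DMSO) pintool-transferred after ~0.5 h at 37 C/5% CO2; 40 h incubation; CellTiter-Glo added, 30 min RT; luminescence read.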

[11] = qHTS assay for identifying genotoxic compounds that show differential cytotoxicity against isogenic chicken DT40 cell lines with known DNA damage response pathways - Rev3 mutant cell line (AID 743014); further: nearly all actives have a fitted effect of over 55% in size; further: potency means the concentration at half of the fitted maximal effect
[12] = qHTS assay for identifying genotoxic compounds that show differential cytotoxicity against isogenic chicken DT40 cell lines with known DNA damage response pathways - Rad54/Ku70 mutant cell line (AID 743015); further: nearly all actives have a fitted effect of over 60% in size; further: potency means the concentration at half of the fitted maximal effect
[13] = qHTS assay to identify small molecule antagonists of the androgen receptor (AR) signaling pathway using the MDA cell line - cell viability counter screen (AID 743041; further: nearly all actives have a fitted effect of over 45% in size)
In short: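 qHTS viability read-out; MDA-kb2 AR-luc; R1881-stimulated; 16 h exposure at 37C, 0% CO2; CellTiter-Fluor, 30 min; fluorescence intensity.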

[14] = qHTS assay to identify small molecule antagonists of the androgen receptor (AR) signaling pathway - cell viability counter screen (AID 743033; further: nearly all actives have a fitted effect of over 45% in size)

Measured: Potency

CC(C)(C)NC[C@H](O)c1ccc(O)cc1Cl
inactive: [1] | [2] | [3] | [4] | [5] | [6] | [7] | [8] | [9] | [10] | [11] | [12] | [13]

O=P(O)(O)c1ccccc1
inactive: [1] | [2] | [3] | [4] | [5] | [6] | [7] | [8] | [9] | [11] | [12] | [14] | [13]

Oc1ccc2c3c1O[C@H]1[C@@H](O)C=C[C@H]4[C@@H](C2)NCC[C@@]341
inactive: [1] | [2] | [3] | [4] | [5] | [6] | [7] | [8] | [9] | [10] | [11] | [12] | [14] | [13]

O=C(NC(=O)c1c(F)cccc1F)Nc1cc(Cl)c(F)c(Cl)c1F
inactive: [1] | [2] | [3] | [4] | [5] | [6] | [7] | [8] | [9] | [14] | [13]
active: [10] 8.42 µM

NNC(N)=O
inactive: [1] | [2] | [3] | [4] | [5] | [6] | [7] | [8] | [9] | [10] | [11] | [12] | [14] | [13]

ClCCCCl
inactive: [1] | [2] | [3] | [4] | [5] | [6] | [7] | [8] | [9] | [10] | [11] | [12] | [13]

CCCC[N+](=O)[O-]
inactive: [1] | [2] | [3] | [4] | [5] | [6] | [7] | [8] | [9] | [10] | [11] | [12] | [13]

CC(C)(C1CCC(O)CC1)C1CCC(O)CC1 (stereo not given)
inactive: [1] | [2] | [3] | [4] | [5] | [6] | [7] | [8] | [9] | [10] | [12] | [14] | [13]

O=C(O)C(F)(F)C(F)(F)C(F)(F)C(F)(F)C(F)(F)C(F)(F)F
inactive: [1] | [2] | [3] | [4] | [5] | [6] | [7] | [8] | [9] | [11] | [12] | [14] | [13]

BrCC1CO1 (stereo not given)
active: [11] 61.4 µM
inactive: [1] | [2] | [3] | [4] | [5] | [6] | [7] | [8] | [9] | [10] | [12] | [14] | [13]

NC1(c2ccccc2)CCCCC1
inactive: [1] | [2] | [3] | [4] | [5] | [6] | [7] | [8] | [9] | [14] | [13]
active: [10] 60.6 µM

CS(=O)(=O)Cl
inactive: [1] | [2] | [3] | [4] | [5] | [6] | [7] | [8] | [9] | [10] | [11] | [12] | [14] | [13]

CCC(C(N)=O)N1CCCC1=O (stereo not given)
inactive: [1] | [2] | [3] | [4] | [5] | [6] | [7] | [8] | [9] | [10] | [11] | [12] | [14] | [13]

CC(=NC#N)N(C)Cc1ccc(Cl)nc1
inactive: [1] | [2] | [3] | [4] | [5] | [6] | [7] | [8] | [9] | [10] | [11] | [12] | [14] | [13]

N#CC(Br)(Br)C(N)=O
active: [11] 61.1 µM | [12] 61.1 µM
inactive: [1] | [2] | [3] | [4] | [5] | [6] | [7] | [8] | [9]

CC(Cl)(Cl)Cl
inactive: [1] | [2] | [3] | [4] | [5] | [6] | [7] | [8] | [9] | [10] | [11] | [12] | [14] | [13]

CCCOC(=O)Cc1ccc(OCC(=O)N(CC)CC)c(OC)c1
inactive: [1] | [2] | [3] | [4] | [5] | [6] | [7] | [8] | [9] | [12] | [14] | [13]

CCCN1CCC[C@@H]2Cc3nc(N)ncc3C[C@H]21
inactive: [1] | [2] | [3] | [4] | [5] | [6] | [7] | [8] | [9] | [10] | [11] | [12] | [14] | [13]

O=C(O)c1c(Cl)ccc2cc(Cl)cnc12
inactive: [1] | [2] | [3] | [4] | [5] | [6] | [7] | [8] | [9] | [10] | [11] | [12] | [14] | [13]

COP(=O)(OC)O/C(C)=C/C(=O)N(C)C
inactive: [1] | [2] | [3] | [4] | [5] | [6] | [7] | [8] | [9] | [10] | [11] | [12] | [14] | [13]

From PubChem BioAssay (Tox21)
